# ± gives the standard deviation.
# Key:
# [1] = system: Streptococcus suis HE06; experiment: percent growth relative to DMSO control; higher = less growth inhibition; conditions: 10 µM; incubation time 18 h
# Protocol: (§1)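 CLSI broth microdilution: 5x10^4 CFU of Streptococcus suis (strain P1/7 or HE06) incubated with 10 µM Pathogen Box compound in cation-adjusted Mueller Hinton broth, 37 °C, 5% CO2, 18 h. Growth read as OD600 and expressed as percent of the DMSO-treated control (100%); mean ± SD of three independent experiments.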
# [2] = system: Streptococcus suis P1/7; experiment: as above; conditions: 10 µM; incubation time 18 h
# Protocol: as §1
SMILES,percent growth [1] [%],percent growth [2] [%]
Nc1cccnc1Nc1ccc(Cl)cc1,94.6 ± 4.4,101 ± 40
CCC(=O)Nc1ccccc1C(=O)Nc1ccccn1,93.7 ± 5.2,103 ± 41
CNc1cc(C)nc(C2CN(C(=O)c3n[nH]c4ccccc34)CCO2)c1 (stereo not given),89.6 ± 5.4,–
Clc1ccc(Cl)c(CO[C@H]2CCCC[C@@H]2n2ccnc2)c1,26.2 ± 40,20.8 ± 36
O=C(CN1CCOCC1)Nc1ccc2ncnc(Nc3ccc(OCc4cccc(F)c4)c(Cl)c3)c2c1,53.5 ± 39,63 ± 18
CCN(CC)CCCN1CCN(C(=O)c2cccc(-c3noc(C(F)(F)F)n3)c2)CC1,90.3 ± 14,138 ± 110
Cc1cc(Nc2ccncc2)n2nc(C)c(-c3ccccc3Cl)c2n1,73.9 ± 22,105 ± 37
COc1cc(C2=NCCN2)ccc1-n1cc(-c2cccc(C3=NCCN3)c2)nn1,99.7 ± 40,–
CC(=O)N(CCN(C(=O)c1ccc(F)cc1)c1ccccc1)c1ccccc1,86.6 ± 26,69 ± 13
NCCCC(N)(C(=O)O)C(F)F (stereo not given),84.8 ± 12,90.1 ± 16
CN1CCN(S(=O)(=O)c2ccc(-c3ccc4c(Nc5ncc(Cl)cn5)ccnc4c3)cc2)CC1,92.2 ± 8.5,–
Cc1ccc(S(=O)(=O)Nc2ccc(CN3CCN(C(=O)c4cccc(C#N)c4)CC3)cc2)cc1,104 ± 9.6,114 ± 40
CCCCS(=O)(=O)Nc1ccc2cnn(C)c2c1,92.3 ± 11,73 ± 10
O=C(Nc1nc(-c2ccccn2)cs1)C1CC1c1ccccc1F (stereo not given),-0.0889 ± 1.4,2.29 ± 3.7
COc1cc(-c2cc(-c3ccc(S(C)(=O)=O)cc3)cnc2N)ccc1O,106 ± 34,70.7 ± 22
CS(=O)(=O)c1cccc(-c2cnc3[nH]cc(-c4ccc(CCC(=O)O)cc4)c3c2)c1,68.7 ± 5.5,52.9 ± 34
CCCc1ccc(S(=O)(=O)Nc2ccc(CN3CCN(CC4CC4)CC3)cc2)cc1,88 ± 15,94.1 ± 34
COc1cc(C2=NCCN2)cc2cc(-c3ccc(C4=NCCN4)cc3)oc12,106 ± 34,83.2 ± 17
CNc1nnc(Sc2cnn(-c3ccccc3)c(=O)c2Cl)s1,81.9 ± 1.8,110 ± 52
CCc1nc2ccc(C(=O)NCc3ccc4c(c3)OCO4)cn2c1N(C)Cc1cccs1,122 ± 67,72.9 ± 11
CC(C)N=c1cc2n(-c3ccc(Cl)cc3)c3ccccc3nc-2cc1Nc1ccc(Cl)cc1,29.6 ± 51,48.2 ± 42
O=C(OCc1ccccc1)N1CCC(c2cc(-c3ccncc3)c(-c3ccc(F)cc3)[nH]2)CC1,126 ± 61,–
CCc1ccc(S(=O)(=O)Nc2cc(CN3CCN(CCC(C)C)CC3)ccc2C)cc1,95.7 ± 12,73.2 ± 8.1
CC(C)(C(=O)Nc1ccc(F)cc1)n1cc(-c2ccccc2F)cn1,106 ± 22,84.1 ± 6.1

SMILES,percent growth [1] [%],percent growth [2] [%]
CC(Oc1cccc(Cl)c1)C(=O)Nc1ccc2oc(-c3ccncc3)nc2c1 (stereo not given),75.2 ± 17,77.5 ± 2.9
CN1CCN(S(=O)(=O)c2ccc(-c3ccc4c(Nc5ccc6nn[nH]c6c5)ccnc4c3)cc2)CC1,103 ± 42,–
Cc1ccc(-c2nc(CN(Cc3ccccn3)C(C)C)cs2)o1,25.7 ± 44,19.4 ± 34
Cc1ccc(NC(=O)c2nc[nH]c2C(=O)Nc2nc3ccccc3[nH]2)c(C)c1,47.8 ± 38,1.93 ± 0.44
CC1CC1C(=O)NC1CCN(CC2(c3ccccc3)CCCCC2)CC1 (stereo not given),76.8 ± 15,71.1 ± 43
CCCn1c(CNc2ccccc2O)nc2ccccc21,62.6 ± 7.6,–
CC(=O)NC[C@H]1CN(c2ccc(N3CCSCC3)c(F)c2)C(=O)O1,3.44 ± 3.9,2.2 ± 3.8
COc1cccc(-c2nc3c(N4CCCC4)cccc3n2CC2CCCN2)n1 (stereo not given),84.4 ± 7,58.2 ± 19
O=C(Cn1ccnc1[N+](=O)[O-])NCc1ccccc1,79.1 ± 10,114 ± 48
CC(C)(C)OC(=O)N1CCC(Cn2nc(-c3cnc4ccccc4c3)c3c(N)ncnc32)CC1,88.2 ± 27,74.1 ± 6.8
COc1ccc(C(=N)N)cc1-c1cn(-c2ccc(C(=N)N)cc2)nn1,105 ± 42,75.7 ± 2.9
O=C(C1CCN(c2nnnn2-c2ccccc2)CC1)N1CCc2ccccc2C1,86.9 ± 28,62.4 ± 21
COc1ccc(OC(C)C(=O)Nc2ccc(Cl)cc2C)cc1 (stereo not given),107 ± 13,82.7 ± 6.3
CNC(=O)CNc1nc(-c2ccccn2)nc2scc(-c3ccccc3)c12,87.1 ± 13,43 ± 38
O=C(Nc1ccc(N2CCNCC2)nc1)c1oc(-c2ccccc2)nc1C(F)(F)F,93.7 ± 20,63.6 ± 18
Cc1ccc2nc(Cl)c(CNCc3cccs3)cc2c1,93.6 ± 9.5,100 ± 21
C[C@H](C(N)=O)N1CCCC[C@@H]1c1ccc(OCc2cccc(F)c2)cc1,125 ± 34,89.7 ± 15
COc1ccccc1CNC(=O)c1cc(C2CC2)nc2c1cnn2C(C)C,81.6 ± 10,83.8 ± 45
O=C(Nc1nnc(S)s1)c1cc(Br)ccc1Cl,107 ± 10,79.5 ± 9.2
CN(C(=O)c1cc2c(-c3cncnc3)cccc2[nH]1)c1ccccc1,102 ± 29,72.2 ± 27
O=C1COCc2ccc(Br)cc2N1Cc1ccc(C(F)(F)F)cc1,84.3 ± 26,75.4 ± 7.3
Cc1nc2ccccn2c1C(=O)NCc1ccc(Cl)cc1,78.1 ± 14,133 ± 76
FC(F)(F)c1ccc(N(c2cccnc2)C2CCN(c3ccc(C(F)(F)F)cn3)CC2)cc1,67.9 ± 13,61.4 ± 12
OCCc1ccc(Nc2nccc(-c3nnc4ccccn34)n2)cc1,92.9 ± 6.6,88.5 ± 13
